# From PubChem
# Only some compounds are listed: those with a hit (about 28% of all), similar ones and a draw of the others.
# CYP2C19 act: human CYP2C19 activators, primary screen, biochemical, luminescence | 96,000 tested, under 10 active | AID 1025, 2008 | Cytochrome P450 2C19 (Homo sapiens), P33261 | recombinant CYP2C19, luciferin-H EGE luminescence; active compounds read high; 0 = fully inhibited enzyme, 1 = untreated enzyme | activation factor at 5 µM;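 active means activation factor of at least 2 at 5 µM in the primary screen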;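 further: 0 = wells with 2.5 mM tranylcypromine and 1 = vehicle-only wells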
# CYP2C9 act: human CYP2C9 activators, primary screen, biochemical, luminescence; recombinant CYP2C9, luciferin-H conversion; active compounds read high; factor 1 = untreated enzyme, 0 = blocked; activation factor at 5 µM; 1.4% of 96,000 active;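 active means activation factor of 2 or more for CYP2C9 at a 5 µM dose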;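 further: 0 = sulfaphenazole-blocked wells and 1 = vehicle-only wells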
# Target sequence (P11712 whole entry, looked up): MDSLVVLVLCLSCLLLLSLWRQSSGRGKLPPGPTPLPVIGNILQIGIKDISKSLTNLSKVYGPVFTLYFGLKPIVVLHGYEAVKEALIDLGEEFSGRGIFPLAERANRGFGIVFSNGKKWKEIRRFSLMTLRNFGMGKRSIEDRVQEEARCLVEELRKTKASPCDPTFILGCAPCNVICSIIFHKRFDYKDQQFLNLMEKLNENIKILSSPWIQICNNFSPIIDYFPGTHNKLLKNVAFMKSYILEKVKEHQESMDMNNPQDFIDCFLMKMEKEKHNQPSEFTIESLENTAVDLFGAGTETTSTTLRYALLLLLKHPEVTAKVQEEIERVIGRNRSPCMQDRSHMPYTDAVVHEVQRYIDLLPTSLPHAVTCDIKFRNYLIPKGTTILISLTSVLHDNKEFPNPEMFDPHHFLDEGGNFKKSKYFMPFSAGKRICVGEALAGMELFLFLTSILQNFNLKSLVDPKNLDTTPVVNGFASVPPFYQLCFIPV
# CYP2C19 inh: blockers of cytochrome P450 2C19 activity – biochemical, luminescence, ADME assay, primary screen; P33261; CYP2C19 Supersomes, luciferin-H EGE luminescence, 30 min; 21% of 96,000 active; inhibition, % at 5 µM; AID 778, 2007;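 active means CYP2C19 inhibition above a set limit at 5 µM in the primary screen, cut at about 50% in these data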;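 further: plate controls were negative control wells for no effect and 2.5 mM tranylcypromine positive control for full effect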
# Mac1 fbg inh: inhibitors of CD11b/CD18 adhesion to fibrinogen, primary screen, K562 cells, luminescence. Integrin beta-2 (Homo sapiens) + Integrin alpha-M (Homo sapiens), P05107+P11215. ATPlite luminescence; Mn2+ added to activate the integrin. inhibition, % at 10 µM. 0.54% of 93,000 active. AID 1497, 2009;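 active means primary inhibition of 50% or more at 10 µM, then 40% or more on retest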
# CYP2C9 inhib: blockers of cytochrome P450 2C9 activity – biochemical, luminescence, ADME assay, primary screen; P11712; CYP2C9 Supersomes, luciferin-H conversion; inhibition, % at 5 µM; 20% of 96,000 active; AID 777, 2007;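 active means blocking of liver enzyme CYP2C9 beyond about 50% at 5 µM, limit read from the data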
# CD11b adhes enh: enhancers of CD11b/CD18 adhesion to fibrinogen, primary screen, K562 cells, luminescence; ATPlite luminescence; AID 1499, 2009; 0.07% of 93,000 active; Integrin beta-2 (Homo sapiens) + Integrin alpha-M (Homo sapiens), P05107+P11215; activation, % at 10 µM;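 active means 10 µM primary screen giving 50% or more activity, confirmed by 40% or more on retest at that dose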
# Active calls of the source: *; · = no result given.
SMILES,CYP2C19 act,CYP2C9 act,CYP2C19 inh,Mac1 fbg inh,CYP2C9 inhib,CD11b adhes enh
Cc1ccc2nc(N3CCN(C(=O)c4cccs4)CC3)c(C#N)cc2c1,0.7,0.6,30,18,41,0
CCN1C(=O)/C(=C2/Sc3ccc(OC)cc3N2C)SC1=Nc1cccc(O)c1,0.6,0.4,36,-3,55*,28
Cc1cc(=O)oc2cc(OC(C)C(=O)Nc3nccs3)ccc12 (stereo not given),0.2,0.2,81*,-7,80*,1
C=CC[N+](C)(C)C/C(Cl)=C(\Cl)c1ccccc1,1.1,0.5,-14,-2,55*,2
NC(=O)C(c1ccc(Cl)cc1Cl)c1ncc(C(F)(F)F)cc1Cl (stereo not given),0.1,0.8,88*,·,18,·
COc1ccc(S(=O)(=O)Nc2ccc(S(=O)(=O)N3CCCC3)cc2)cc1,0.5,0.1,54*,-10,89*,-4
O=C(Cc1c[nH]c2ccccc12)OCC(=O)c1ccccc1,0.8,2.2*,23,·,-120,·
CCOc1ccc2[nH]c(=O)c(CN(Cc3cccs3)C(CC)c3nnnn3C(C)(C)CC)cc2c1 (stereo not given),0.4,0.1,63*,23,87*,-6
Cc1ccc(C(=O)NCCCn2ccnc2)o1,0.3,0.7,72*,-5,28,-3
CCN(CC)C(=O)Cn1nc(-c2ccccc2O)nc1SCC(=O)Nc1ccc(OC)cc1,0.5,0.3,50,-30,69*,1
CCn1c(SCC(=O)NC(=O)Nc2ccc3c(c2)OCCO3)nnc1-c1cccs1,0.5,0.4,48,2,56*,1
Cc1nc(NC(=O)c2ccccc2)sc1-c1csc(NCc2ccccc2)n1,0.5,0.3,51*,0,66*,0
CCOC(=O)C1CCN(S(=O)(=O)c2cccc3nonc23)CC1,0.3,0.1,72*,-1,88*,-2
CCCCn1c2c(c(=O)n(C)c1=O)C(c1ccc(OC)cc1)N1CCCCCC1=N2 (stereo not given),0.8,0.8,20,8,17,2
O=C(CSc1nnc(-c2ccccc2)n1Cc1ccco1)NCc1ccc2c(c1)OCO2,0.9,0.3,7,-14,67*,-2
C=C(C)CN(CC)c1nc(N)c2c(N)nc3c(c2c1C#N)CC(=O)N3C12CC3CC(CC(C3)C1)C2,0.6,0.1,42,-20,92*,38
Cc1c(C(=O)NC2CCCCC2)oc2c1C(=O)CC(C)(C)C2,0.8,0.8,16,-28,20,14
CCC(Sc1nc(C)cc(=O)[nH]1)C(=O)Nc1nnc(C)s1 (stereo not given),1,0.8,-3,·,16,·
COc1ccc(-n2nnc3c(=O)n(Cc4ccccc4C)cnc32)cc1,0.9,0.7,9,-4,26,-2
CCOc1ccc(-c2nnc3ccc(SCC(=O)N4CCCCC4)nn23)cc1,1,0.7,5,-36,29,-1
CCCCNC(=O)c1onc(CSc2ccc(F)cc2)c1C(=O)O,0.9,0.4,6,·,58*,·
Cc1ccc(NC(=O)CSc2nnc(-c3ccc(S(=O)(=O)N4CCOCC4)cc3)n2C)cc1,0.7,0.6,29,-18,36,6
O=C(CSc1ccc(Cl)cc1)OCc1nnc(-c2ccccc2)o1,1,0.9,3,-29,12,-2
O=C(CCC1CCCC1)N1CCN(C(=O)COc2ccccc2)CC1,1.1,1,-5,4,-3,-5
CC1(C)CC(=O)C=C(Nc2cc(-c3ccccc3)[nH]n2)C1,0.9,0.5,14,-2,53*,3
SMILES,CYP2C19 act,CYP2C9 act,CYP2C19 inh,Mac1 fbg inh,CYP2C9 inhib,CD11b adhes enh
CCN1CCN(C(=O)c2c(-c3c(F)cccc3Cl)noc2C)CC1,1,1.2,-5,0,-18,0
N#Cc1c(NC(=O)c2ccccc2Cl)n(Cc2ccccc2)c2nc3ccccc3nc12,·,·,·,100*,·,-6
CCN(CC)C(=O)Oc1ccccc1NC(C)=O,1,1.1,-1,·,-6,·
O=C(CSc1nnc(CNC(=O)c2ccccc2F)o1)c1ccccc1,0.7,0.6,30,-23,37,3
O=C(NCCc1ccccc1)c1cc2sccc2n1Cc1ccccc1,0.8,0.5,16,9,46,3
CN(C)c1nc(N(C)C)nc(N(C#N)CN2C(=O)c3ccccc3C2=O)n1,·,·,·,-3,·,47
Cc1c(CC=C(Cl)Cl)c(=O)[nH]c2c(C)cccc12,·,·,·,-14,·,24
COc1ccc(OCc2n[nH]c(=S)o2)cc1,0.9,0.1,14,7,89*,-2
COc1cccc(OCc2nc3ccccc3[nH]2)c1,0,0.4,100*,-2,65*,4
COc1cc2c(cc1OC)C(c1ccc(-c3ccc(Cl)cc3Cl)o1)=NCC2,0.7,0.4,29,·,56*,·
CSc1nsc(SCc2ccc(Cl)cc2)n1,0.2,0.9,82*,·,13,·
CC(CN1CCOCC1)OC(=O)c1ccccc1Br (stereo not given),0.2,1.1,76*,-27,-6,-4
CCN1CCN(c2ccc(NC(=O)c3cccnc3)cc2Cl)CC1,1,0.7,-5,12,25,2
NC(=O)C(F)(F)C12OC3C4C5CC(C6C5C3C61)C42 (stereo not given),0.9,1.1,6,-10,-10,2
CNC(=O)c1sc(N2N=C3/C(=C/c4ccccc4)CCCC3C2c2ccccc2)nc1C (stereo not given),0.7,0.7,33,-2,34,4
O=c1c2c3c(sc2nc2sc(CN4CCOCC4)cn12)CCCC3,1,0.8,3,-9,20,-4
O=C(Cn1cc2c(n1)CCCC2)N1CCOCC1,1,0.8,5,-3,22,-1
